Reference: PubChem BioAssay AID1159580 (chemical genetic matrix, 2015)
About 2,000 (36%) of roughly 5,500 compounds were called active. Inconclusive results (about 18%) are left out. Cut-off read from the data, not from the text of the source: active = normalized growth mostly below about 0.91 (no sharp cut-off); inconclusive = no clear call, values can overlap the other calls; inactive = mostly above about 0.92. This is one part of the list.

Assay: chemical genetic growth profiling, strain panel (AID 1159580);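 note: tested at 20 µM; growth read once vehicle control cultures reached saturation at 30 °C; 1 = growth at the plate median or of vehicle wells; lower values mean less growth of the strain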
Conditions: growth OD

Measured: normalized growth

CC12CCCC(O)(C1)C1CC(C)(C)C1CC2 (configuration not stated)
inactive: S. cerevisiae deletion strains, locus YJR066W, strain TOR1, active compounds read low 0.95 | S. cerevisiae deletion strains, locus YKL009W, strain mrt4, active compounds read low 1.02 | S. cerevisiae deletion strains, locus YKL068W, active compounds read low 1.01 | S. cerevisiae deletion strains, locus YKL085W, strain MDH1 (second series), active compounds read low 0.998 | S. cerevisiae deletion strains, locus YKL085W, strain MDH1, active compounds read low 0.998 | S. cerevisiae deletion strains, locus YKL160W, strain elf1, active compounds read low 0.954 | S. cerevisiae deletion strains, locus YKR001C, strain vps1, active compounds read low 1.02 | S. cerevisiae deletion strains, locus YKR026C, strain gcn3, active compounds read low 0.999 | S. cerevisiae deletion strains, locus YKR091W, strain srl3, active compounds read low 0.991 | S. cerevisiae deletion strains, locus YLL001W, strain dnm1, active compounds read low 0.925 | S. cerevisiae deletion strains, locus YLL026W, active compounds read low 0.982 | S. cerevisiae deletion strains, locus YLL041C, strain sdh2, active compounds read low 0.982 | S. cerevisiae deletion strains, locus YLR027C, strain aat2, active compounds read low 0.948 | S. cerevisiae deletion strains, locus YLR039C, strain RIC1, active compounds read low 0.972 | S. cerevisiae deletion strains, locus YLR058C, strain SHM2, active compounds read low 1.01 | S. cerevisiae deletion strains, locus YLR102C, strain apc9, active compounds read low 1.01 | S. cerevisiae deletion strains, locus YLR113W, strain HOG1, active compounds read low 0.939 | S. cerevisiae deletion strains, locus YLR221C, strain rsa3, active compounds read low 0.983 | S. cerevisiae deletion strains, locus YLR258W, strain gsy2, active compounds read low 0.961 | S. cerevisiae deletion strains, locus YLR262C, strain YPT6 (second series), active compounds read low 0.878 | S. cerevisiae deletion strains, locus YLR262C, strain YPT6, active compounds read low 1.01 | S. cerevisiae deletion strains, locus YLR268W, strain sec22, active compounds read low 0.992 | S. cerevisiae deletion strains, locus YLR320W, strain mms22, active compounds read low 0.937 | S. cerevisiae deletion strains, locus YLR342W, strain FKS1, active compounds read low 0.918 | S. cerevisiae deletion strains, locus YLR357W, strain rsc2, active compounds read low 0.984 | S. cerevisiae deletion strains, locus YLR370C, strain arc18, active compounds read low 0.981 | S. cerevisiae deletion strains, locus YLR371W, strain rom2, active compounds read low 1.01 | S. cerevisiae deletion strains, locus YLR384C, strain iki3, active compounds read low 1.01 | S. cerevisiae deletion strains, locus YLR418C, strain cdc73, active compounds read low 1.1 | S. cerevisiae deletion strains, locus YML016C, strain PPZ1, active compounds read low 1.01 | S. cerevisiae deletion strains, locus YML032C, strain rad52, active compounds read low 1.02 | S. cerevisiae deletion strains, locus YML120C, strain ndi1, active compounds read low 1 | S. cerevisiae deletion strains, locus YML124C, strain tub3, active compounds read low 1.01 | S. cerevisiae deletion strains, locus YMR058W, strain fet3, active compounds read low 0.985 | S. cerevisiae deletion strains, locus YMR078C, strain ctf18, active compounds read low 1.02 | S. cerevisiae deletion strains, locus YMR125W, strain sto1, active compounds read low 0.974 | S. cerevisiae deletion strains, locus YMR129W, active compounds read low 1.01 | S. cerevisiae deletion strains, locus YMR223W, strain ubp8, active compounds read low 1.02 | S. cerevisiae deletion strains, locus YMR231W, strain pep5, active compounds read low 0.996 | S. cerevisiae deletion strains, locus YMR263W, strain SAP30, active compounds read low 1.01 | S. cerevisiae deletion strains, locus YMR307W, strain GAS1, active compounds read low 0.968 | S. cerevisiae deletion strains, locus YNL067W, strain RPL9B, active compounds read low 1.02 | S. cerevisiae deletion strains, locus YNL153C, strain GIM3, active compounds read low 1.02 | S. cerevisiae deletion strains, locus YNL183C, strain NPR1, active compounds read low 0.953 | S. cerevisiae deletion strains, locus YNL209W, strain ssb2, active compounds read low 1 | S. cerevisiae deletion strains, locus YNL233W, strain BNI4, active compounds read low 1.02 | S. cerevisiae deletion strains, locus YNL248C, strain rpa49, active compounds read low 1.01 | S. cerevisiae deletion strains, locus YNL250W, strain rad50, active compounds read low 1.04 | S. cerevisiae deletion strains, locus YNL271C, strain bni1, active compounds read low 0.998 | S. cerevisiae deletion strains, locus YNL298W, strain CLA4, active compounds read low 0.993 | S. cerevisiae deletion strains, locus YNL307C, strain MCK1, active compounds read low 1.02 | S. cerevisiae deletion strains, locus YNL322C, strain KRE1 (second series), active compounds read low 0.974 | S. cerevisiae deletion strains, locus YNL322C, strain KRE1, active compounds read low 1.01 | S. cerevisiae deletion strains, locus YNR049C, strain mso1, active compounds read low 1 | S. cerevisiae deletion strains, locus YNR052C, strain pop2, active compounds read low 1.03 | S. cerevisiae deletion strains, locus YOL012C, strain htz1 1.39 | S. cerevisiae deletion strains, locus YOL147C, strain pex11, active compounds read low 0.997 | S. cerevisiae deletion strains, locus YOR001W, strain rrp6, active compounds read low 1.05 | S. cerevisiae deletion strains, locus YOR061W, strain CKA2, active compounds read low 1 | S. cerevisiae deletion strains, locus YOR069W, strain VPS5, active compounds read low 1.01 | S. cerevisiae deletion strains, locus YOR070C, strain gyp1, active compounds read low 0.975 | S. cerevisiae deletion strains, locus YOR080W, strain dia2, active compounds read low 1.01 | S. cerevisiae deletion strains, locus YOR083W, strain WHI5, active compounds read low 0.956 | S. cerevisiae deletion strains, locus YOR106W, strain vam3, active compounds read low 0.986 | S. cerevisiae deletion strains, locus YOR136W, strain idh2, active compounds read low 1.01 | S. cerevisiae deletion strains, locus YOR144C, strain elg1, active compounds read low 1 | S. cerevisiae deletion strains, locus YOR184W, strain ser1, active compounds read low 0.978 | S. cerevisiae deletion strains, locus YOR231W, strain MKK1, active compounds read low 0.973 | S. cerevisiae deletion strains, locus YOR265W, strain rbl2, active compounds read low 0.999 | S. cerevisiae deletion strains, locus YOR290C, strain snf2, active compounds read low 0.954 | S. cerevisiae deletion strains, locus YOR316C, strain cot1, active compounds read low 1.01 | S. cerevisiae deletion strains, locus YPL051W, strain arl3, active compounds read low 0.939 | S. cerevisiae deletion strains, locus YPL055C, strain LGE1, active compounds read low 1.01 | S. cerevisiae deletion strains, locus YPL078C, strain atp4, active compounds read low 0.941 | S. cerevisiae deletion strains, locus YPL106C, strain sse1, active compounds read low 0.892 | S. cerevisiae deletion strains, locus YPL240C, strain hsp82, active compounds read low 0.991 | S. cerevisiae deletion strains, locus YPL241C, strain CIN2, active compounds read low 0.999 | S. cerevisiae deletion strains, locus YPL256C, strain CLN2, active compounds read low 0.958 | S. cerevisiae deletion strains, locus YPR119W, strain clb2, active compounds read low 1.02 | S. cerevisiae deletion strains, locus YPR141C, strain kar3, active compounds read low 1 | S. cerevisiae deletion strains, locus YPR163C, strain tif3, active compounds read low 1.02 | S. cerevisiae deletion strains, locus YPR167C, strain met16, active compounds read low 1.01 | S. cerevisiae deletion strains, strain wtn01, active compounds read low 1.01 | S. cerevisiae strains, strain wild type, active compounds read low 1.01
active: S. cerevisiae deletion strains, locus YMR205C, strain PFK2, active compounds read low 0.861 | S. cerevisiae deletion strains, locus YNL071W, strain lat1, active compounds read low 0.859 | S. cerevisiae deletion strains, locus YOR270C, strain vph1, active compounds read low 0.709
